Here are results for eleven compounds from PubChem BioAssay (NCATS).

Where “and” joins values, the source holds several entries; their conditions need not be identical. Identical values can stand only once. Inconclusive results are not listed. More than one record can exist for a structure, and the calls need not agree. Calls of active or inactive are those of the source. Unless noted, the call rests on the fitted dose curve; in most records, active means well fitted curve in the direction sought with a large enough effect; inconclusive means small, poorly fitted or top-dose-only effect, or another doubt; inactive means no such curve, though single readings can be large; an effect the other way counts as inactive or inconclusive.

For test [1], the target named is 3',5'-cyclic-AMP phosphodiesterase 4B (Homo sapiens) (UniProt Q07343). Description: qHTS Assay for Inhibitors of PDE-IV (AID 607; active means well fitted activation curve with a large enough effect in the main read-out, with a control signal flat, not every such curve was filed as active). The gist of the method: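 Live HEK293 cells with a modified cyclic nucleotide-gated (CNG) channel report intracellular cAMP via membrane-potential dye fluorescence (ex 535/em 590 nm). Endogenous PDE-IV was targeted. Compounds were tested at up to 22.9 uM final; RO 20-1724 100 uM served as control.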

A short description of test [2]: Cellular Toxicity (caspase-3) HepG2 (AID 654).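 Further: cells exposed to compound for 16 hours before reading.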 An outline of the steps:
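Caspase 3/7 activation in HepG2 is measured as rising luminescence after a 16 hr treatment at 37 °C. Values are scaled between DMSO basal and 100 uM tamoxifen, and AC50 is fitted with the Hill equation.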

Test [3] in a line: Cellular Toxicity (caspase-3) Jurkat (AID 655).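 Further: cells exposed to compound for 16 h at 37 °C before reading.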 Further: potency means the concentration at half of the fitted maximal effect. An outline of the steps: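 Jurkat cells (5000/well) in complete medium exposed 16 h at 37 C; caspase-3/7 activity read by Caspase-Glo luminescence after 20 min at room temperature. Normalized to DMSO and 100 uM tamoxifen; AC50 from Hill fits.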
The nature of test [4]: Cellular Toxicity (caspase-3) HUV-EC-C (AID 656). An outline of the steps:
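HUV-EC-C cells (1000/well) in complete medium, compound-treated 16 h at 37 °C; caspase-3/7 activity read by Caspase-Glo 3/7 luminescence. Normalized to DMSO (basal) and 100 uM tamoxifen (100%); AC50 from Hill-equation concentration-response fits.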

Test [5] can be described thus: Cellular Toxicity (caspase-3) BJ (AID 658). The gist of the method: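 Plated BJ cells (1000/well) rested 5 hr, received compound for 16 hr at 37 °C, then Caspase-Glo 3/7 reagent for 1 hr at room temperature before luminescence reading.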
Test [6] is described as follows: Cellular Toxicity (caspase-3) MRC-5 (AID 659). An outline of the steps:
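Apoptosis readout in MRC-5 cells: luciferase light generated after caspase 3/7 cleaves a peptide-aminoluciferin substrate, measured post 16 hr compound incubation at 37 °C.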

Test [7] in a line: Cellular Toxicity (caspase-3) Mesangial (AID 660).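 Further: cells exposed to compound for 16 h before the caspase read.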 An outline of the steps: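 Seed cells derived from normal human renal glomeruli, incubate 5 h, add compounds across concentrations and incubate 16 h at 37 °C. Caspase 3/7 activation is then quantified by luciferase light, with AC50 derived by Hill modeling.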
A short description of test [8]: Cellular Toxicity (caspase-3) SK-N-SH (AID 661). Further: potency means the concentration at half of the fitted maximal effect. An outline of the steps:
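Cells were seeded and incubated 5 hr at 37 °C, dosed with compound over a concentration range for 16 hr, then given Caspase-Glo 3/7 reagent for 1 hr at room temperature before luminescence reading.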

The nature of test [9]: Cellular Toxicity (caspase-3) H-4-II-E (AID 663).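 Further: cells exposed to compound for 16 hr before readout.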 An outline of the steps:
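Caspase 3/7 activation measured in H-4-II-E cells in complete culture medium after 16 hr treatment at 37 °C, using luciferase-coupled substrate readout; AC50 values come from Hill-equation fits of normalized concentration-response data.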

Test [10] can be described thus: Cellular Toxicity (caspase-3) Hek293 (AID 664).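 Further: cells exposed to compound for 16 h at 37 °C before readout.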 To be noted: HEK293 caspase-3 activation; caspase-3 activation: at 92.2 µM (top of the series), DMSO = 0%, 100 µM tamoxifen = 100%. An outline of the steps:
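qHTS, HEK293 (human embryonic kidney), 16 h cpd exposure in complete medium. Caspase-3/7 activation = luminescence increase; normalized to DMSO/100 uM tamoxifen; Hill-fit AC50.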

Test [11] in a line: Cellular Toxicity (caspase-3) N2a (AID 665).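 Further: compound exposure lasted 16 h at 37 °C before readout.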 An outline of the steps: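 Caspase-3/7 activation, measured as increased luminescence from aminoluciferin release, is quantified in mouse N2a cells exposed to compounds for 16 h. Values are normalized to DMSO and 10 uM staurosporine, with AC50 derived by Hill modelling.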
Test [12] can be described thus: Cellular Toxicity (caspase-3) NIH 3T3 (AID 666).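 Further: caspase signal read after 16 h compound exposure.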 The gist of the method:
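Cells were plated at 1000 per well and incubated 5 hr at 37°C, then compound was added for 16 hr. Caspase-Glo 3/7 reagent followed for 20 min at room temperature before luminescence was read.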

Test [13] is described as follows: Cellular Toxicity (caspase-3) Renal Proximal Tubule (AID 667).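 Further: cells exposed to compound for 16 hours at 37 °C before detection.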 The gist of the method:
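Freshly isolated primary rat kidney proximal tubule cells, 1000/well, treated 16 hr at 37 °C, then Caspase-Glo 3/7 luminescence after 1 hr. Normalized to DMSO and 10 uM staurosporine; AC50 from Hill fit.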

The target of test [14] is Guanine nucleotide-binding protein G(i) subunit alpha-1 (Homo sapiens) (UniProt P63096). Description: qHTS Assay for Inhibitors of RGS12 GoLoco Motif Activity (Green Fluorophore) (AID 879).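 Further: negative values mean loss of peptide binding seen as reduced polarization.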 The gist of the method:
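A drop in FITC polarization marked displacement of the FITC-tagged RGS12 GoLoco peptide (10 nM) from Gαi1 (50 nM). Compounds were incubated 10 min at room temperature in Tris pH 7.5 buffer containing 150 mM NaCl, 0.1 mM GDP and 0.05% NP40; unlabeled peptide titration served as control.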
Background: In qHTS, concentration-response curves come from the screen itself.

The target in test [15] is Cytochrome P450 2C9 (Homo sapiens) (UniProt P11712). Description: qHTS Assay for Inhibitors and Substrates of Cytochrome P450 2C9 (AID 883). Further: nearly all actives have a fitted effect of over 60% in size. The gist of the method:
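A luminogenic readout tracked human CYP2C9 (10nM) converting deoxyluciferin (100uM, at KM) in 25mM KPO4 during 60 min at 37C with regenerated NADPH. Values normalized to 57uM sulphaphenazole as complete inhibition.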

The target in test [16] is Cytochrome P450 2D6 (Homo sapiens) (UniProt P10635). Description: qHTS Assay for Inhibitors and Substrates of Cytochrome P450 2D6 (AID 891). Further: nearly all actives have a fitted effect of over 60% in size. Further: potency means the concentration at half of the fitted maximal effect. The gist of the method:
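Luminescent read-out of luciferin formed by 5 nM human CYP2D6 demethylating 30 uM Luciferin-ME EGE (Km level) over 60 min at room temperature after NADPH regeneration addition. Data normalized to full inhibition by 1.43 uM quinidine.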

The target of test [17] is Cytochrome P450 2C19 (Homo sapiens) (UniProt P33261). Description: qHTS Assay for Inhibitors and Substrates of Cytochrome P450 2C19 (AID 899). Further: nearly all actives have a fitted effect of over 60% in size. Further: potency means the concentration at half of the fitted maximal effect. The gist of the method: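 NADPH-dependent conversion of Luciferin-H EGE (10uM, at KM) by 5nM enzyme in 50mM KPO4, 60 min at 37C following 10 min compound preincubation. Stopped with luciferin detection buffer; luminescence read after 20 min.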

Test [18] can be described thus: Cellular Toxicity (caspase-3) SHSY5Y (AID 657). The gist of the method: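 SH-SY5Y human neuroblastoma cells, 1500/well, exposed to compound for 16 hours at 37 °C in complete medium. Caspase-3/7 activity read by Caspase-Glo luminescence after 1 hr at room temperature, normalized to DMSO and 10 uM staurosporine; AC50 from Hill fit.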
Test [19] is described as follows: qHTS Assay for Identification of Small Molecule Antagonists for NFkB Signaling Pathway (AID 895; active means well fitted inhibition curve with a large enough effect in the signal ratio, with a control signal flat, not every such curve was filed as active; the % refers to the signal ratio). The gist of the method:
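NFkB-bla ME-180 cervical carcinoma cells with beta-lactamase reporter under NFkB response element; compounds added, then TNF alpha at 10 pM final (EC50), 5 h at 37 C. LiveBLAzer substrate 2 h, room temperature; emission 460/530 nm at 405 nm excitation.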

Test [20] has as its target Cytochrome P450 3A4 (Homo sapiens) (UniProt P08684). Description: qHTS Assay for Inhibitors and Substrates of Cytochrome P450 3A4 (AID 884). Further: nearly all actives have a fitted effect of over 50% in size. The gist of the method:
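Luminescent readout of luciferin produced by CYP3A4 (20 nM) dealkylation of Luciferin-PPXE, 25 uM (its KM). NADPH-driven reaction ran 60 min at RT after 10 min compound preincubation; data scaled to 57 uM ketoconazole as 100% inhibition.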

Sequence of 3',5'-cyclic-AMP phosphodiesterase 4B (Homo sapiens) (Q07343 whole entry, looked up): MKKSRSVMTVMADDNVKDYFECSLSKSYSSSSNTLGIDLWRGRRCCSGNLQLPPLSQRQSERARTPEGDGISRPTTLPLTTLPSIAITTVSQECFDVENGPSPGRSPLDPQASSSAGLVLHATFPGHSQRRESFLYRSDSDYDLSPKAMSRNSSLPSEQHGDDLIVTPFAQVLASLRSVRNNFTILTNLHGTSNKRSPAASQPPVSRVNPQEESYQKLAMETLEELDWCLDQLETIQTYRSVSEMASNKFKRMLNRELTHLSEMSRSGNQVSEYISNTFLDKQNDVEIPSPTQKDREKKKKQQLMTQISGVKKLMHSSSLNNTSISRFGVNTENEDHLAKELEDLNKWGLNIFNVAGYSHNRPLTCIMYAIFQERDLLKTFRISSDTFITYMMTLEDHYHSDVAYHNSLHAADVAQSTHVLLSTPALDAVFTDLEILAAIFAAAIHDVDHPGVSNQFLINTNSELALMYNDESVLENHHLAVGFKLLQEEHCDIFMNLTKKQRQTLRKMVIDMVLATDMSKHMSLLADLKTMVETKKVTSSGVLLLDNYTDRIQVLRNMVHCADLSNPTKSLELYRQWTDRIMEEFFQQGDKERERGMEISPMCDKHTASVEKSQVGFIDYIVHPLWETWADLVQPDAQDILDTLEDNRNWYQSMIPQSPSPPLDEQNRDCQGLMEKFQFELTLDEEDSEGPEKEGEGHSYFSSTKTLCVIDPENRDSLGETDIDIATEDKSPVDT
Sequence of Cytochrome P450 2D6 (Homo sapiens) (P10635 whole entry, looked up): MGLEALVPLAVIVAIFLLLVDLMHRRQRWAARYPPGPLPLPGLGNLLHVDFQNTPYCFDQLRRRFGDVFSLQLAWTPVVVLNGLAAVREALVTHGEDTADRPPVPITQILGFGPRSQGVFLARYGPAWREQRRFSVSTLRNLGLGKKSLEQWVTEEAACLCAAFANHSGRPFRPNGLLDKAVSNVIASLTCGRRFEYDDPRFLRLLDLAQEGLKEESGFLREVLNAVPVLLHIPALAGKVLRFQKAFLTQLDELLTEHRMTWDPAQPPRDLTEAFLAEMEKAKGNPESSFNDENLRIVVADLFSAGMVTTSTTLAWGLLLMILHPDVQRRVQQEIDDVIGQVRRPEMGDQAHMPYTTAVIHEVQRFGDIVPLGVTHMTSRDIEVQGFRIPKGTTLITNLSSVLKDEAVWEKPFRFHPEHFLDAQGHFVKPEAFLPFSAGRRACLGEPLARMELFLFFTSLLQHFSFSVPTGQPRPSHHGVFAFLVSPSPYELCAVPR
Sequence of Guanine nucleotide-binding protein G(i) subunit alpha-1 (Homo sapiens) (P63096 whole entry, looked up): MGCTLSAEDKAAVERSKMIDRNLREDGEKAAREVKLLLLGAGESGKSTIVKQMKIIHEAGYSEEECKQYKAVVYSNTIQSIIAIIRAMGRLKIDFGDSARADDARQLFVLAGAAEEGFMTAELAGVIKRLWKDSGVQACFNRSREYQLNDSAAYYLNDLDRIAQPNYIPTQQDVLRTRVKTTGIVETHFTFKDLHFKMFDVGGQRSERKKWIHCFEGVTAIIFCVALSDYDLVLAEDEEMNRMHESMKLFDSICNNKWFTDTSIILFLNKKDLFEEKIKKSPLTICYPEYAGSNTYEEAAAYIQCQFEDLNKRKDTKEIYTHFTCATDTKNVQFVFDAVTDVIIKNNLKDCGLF
Sequence of Cytochrome P450 2C9 (Homo sapiens) (P11712 whole entry, looked up): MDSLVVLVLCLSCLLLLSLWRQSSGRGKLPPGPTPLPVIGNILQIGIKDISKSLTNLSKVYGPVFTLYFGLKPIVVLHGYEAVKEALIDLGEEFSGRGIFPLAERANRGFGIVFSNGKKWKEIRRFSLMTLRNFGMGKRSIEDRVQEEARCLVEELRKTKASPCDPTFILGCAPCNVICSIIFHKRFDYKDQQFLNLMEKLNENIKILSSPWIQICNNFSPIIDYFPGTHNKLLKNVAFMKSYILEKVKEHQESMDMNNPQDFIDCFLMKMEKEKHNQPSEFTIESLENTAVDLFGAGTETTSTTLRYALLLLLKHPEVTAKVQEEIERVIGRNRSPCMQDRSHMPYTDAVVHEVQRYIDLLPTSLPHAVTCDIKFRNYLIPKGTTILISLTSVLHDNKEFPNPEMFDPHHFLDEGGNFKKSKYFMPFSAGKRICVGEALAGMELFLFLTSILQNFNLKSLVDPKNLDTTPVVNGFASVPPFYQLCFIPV
Sequence of Cytochrome P450 3A4 (Homo sapiens) (P08684 whole entry, looked up): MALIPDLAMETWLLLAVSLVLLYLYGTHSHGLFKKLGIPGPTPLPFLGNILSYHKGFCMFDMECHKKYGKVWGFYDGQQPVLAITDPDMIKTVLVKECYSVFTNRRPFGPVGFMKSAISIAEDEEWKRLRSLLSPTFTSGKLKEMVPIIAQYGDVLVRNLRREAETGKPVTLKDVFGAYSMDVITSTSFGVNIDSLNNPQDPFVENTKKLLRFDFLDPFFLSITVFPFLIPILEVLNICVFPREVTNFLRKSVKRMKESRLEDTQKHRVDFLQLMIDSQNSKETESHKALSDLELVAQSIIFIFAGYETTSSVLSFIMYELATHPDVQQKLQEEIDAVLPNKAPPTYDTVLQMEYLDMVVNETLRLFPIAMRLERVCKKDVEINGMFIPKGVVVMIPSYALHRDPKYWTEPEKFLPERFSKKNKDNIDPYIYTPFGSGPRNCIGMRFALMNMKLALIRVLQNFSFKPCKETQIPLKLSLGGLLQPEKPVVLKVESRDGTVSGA
Sequence of Cytochrome P450 2C19 (Homo sapiens) (P33261 whole entry, looked up): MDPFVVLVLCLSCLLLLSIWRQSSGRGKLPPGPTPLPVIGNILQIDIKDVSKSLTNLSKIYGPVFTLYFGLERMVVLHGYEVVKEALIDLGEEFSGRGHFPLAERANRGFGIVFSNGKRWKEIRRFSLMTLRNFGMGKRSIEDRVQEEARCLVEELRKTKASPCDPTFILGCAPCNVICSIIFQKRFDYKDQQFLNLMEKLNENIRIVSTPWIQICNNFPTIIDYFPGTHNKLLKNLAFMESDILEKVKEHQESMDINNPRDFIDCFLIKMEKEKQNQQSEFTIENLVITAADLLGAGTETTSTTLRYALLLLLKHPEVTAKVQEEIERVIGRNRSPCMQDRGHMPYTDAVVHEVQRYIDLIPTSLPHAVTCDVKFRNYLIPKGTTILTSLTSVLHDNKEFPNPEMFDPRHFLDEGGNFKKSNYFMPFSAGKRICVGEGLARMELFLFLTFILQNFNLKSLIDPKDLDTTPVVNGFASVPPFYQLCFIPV

As to `O=c1c(-c2ccc(O)cc2)coc2cc(O)cc(O)c12`, the Potency result in test [1], in test [3], in test [8], in [10], in [14] and in test [15] was “inactive” each time. For the same compound, in [16], the Potency entry is “inactive”. Further, the call in [2], in [4], in test [5], in test [6], in [7] and in [9] was inactive. The result in test [11], in [12] and in [13] was inactive. Moreover, the Potency entry in [17] was “inactive and 20 µM (active)”.

On to `COc1cc2c(c(OC)c1OC)-c1ccc(OC)c(=O)cc1[C@@H](NC(C)=O)CC2`, for which the Potency entry in test [1], in test [10] and in test [19] was “inactive” each time. The outcome in test [2], in [4], in test [18], in [5], in test [6] and in test [7] was inactive. In addition, the outcome in test [9], in [11], in test [12] and in test [13] was inactive. For the same compound, the Potency in test [3] is 3.98 nM (active) and 3.16 nM (active); in test [8] it was 200 nM (active) and 251 nM (active).

`NCCc1cnc[nH]1`: the Potency entry in [1] is “inactive”.

As for `Cn1ccc2cc3c(cc21)CCN3C(=O)Nc1cccnc1`, in test [1], the Potency result was “inactive”.

Turning to `N[C@@H](Cc1c[nH]c2ccc(O)cc12)C(=O)O`, the Potency result in test [1], in test [3], in [8], in test [10], in [15] and in [16] was “inactive” each time. The Potency result in test [17] is “inactive”. The result in [2], in test [4], in test [18], in [5], in [6] and in [7] was inactive. Also, the outcome in test [9], in [11], in test [12] and in test [13] was inactive.

For `Nc1nc2c(ncn2COC(CO)CO)c(=O)[nH]1`, in [1], the Potency result is “inactive”.

Turning to `Cn1c(=O)c2[nH]cnc2n(C)c1=O`, the Potency entry in [1], in test [3], in test [8], in test [10], in [14] and in [19] was “inactive” in each case. The compound was classed as inactive in test [2], in test [4], in test [18], in [5], in [6] and in test [7]. Also, the compound was classed as inactive in [9], in test [11], in test [12], in test [13] and in test [20].

Regarding `Clc1ccc2c(c1)C(N1CCNCC1)=Nc1ccccc1O2`, the Potency result in test [1], in test [14], in [15] and in test [17] was “inactive” in each case.

On to `Cc1cc(C(C)(C)C)c(O)c(C)c1CC1=NCCN1`, for which the Potency entry in test [1], in test [14] and in [17] was “inactive” throughout. Besides, in test [16], the Potency is 3.98 µM (active) and 39.8 nM (active).

Regarding `COc1ccc2c(c1)c(CC(=O)O)c(C)n2C(=O)c1ccc(Cl)cc1`, the Potency entry in [1], in test [3], in [8], in test [10], in [16] and in [17] was “inactive” in each case. Besides, the result in test [2], in test [4], in test [18], in test [5], in test [6] and in test [7] was inactive. For the same compound, the result in [9], in test [11], in test [12], in test [13] and in test [20] was inactive.

For `CCC1(c2ccccc2)C(=O)NCNC1=O`, the Potency result in test [1], in test [3], in test [8], in test [10], in [15] and in [16] was “inactive” in each case. The Potency entry in test [19] and in [17] was “inactive” in each case. In addition, the call in test [2], in [4], in [18], in [5], in test [6] and in [7] was inactive. Further, the compound was called inactive in test [9], in test [11], in test [12], in test [13] and in test [20].
